Results from PubChem BioAssay (Tox21).
Several values for one entry are separate records, joined by “and”; a condition that tells them apart may be missing. Equal entries are not always repeated. Records with an inconclusive call do not appear. Where a call stands in place of a potency, no number is given. Activity calls are given as the source filed them. Calls follow the shape of the dose curve; as a rule, active = well fitted curve in the direction sought with a large enough effect in the repeat runs; inconclusive = weak or mixed curves; inactive = no such curve, though single readings can be large; an effect the other way counts as inactive or inconclusive.

Experiments:
[1] = target: Voltage-gated inwardly rectifying potassium channel KCNH2 (Homo sapiens) (UniProt Q12809); assay: Human Ether-a-go-go-Related Gene (hERG) channel small molecule antagonists: fluorescence cell-based qHTS assay (AID 1671200);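 also: hERG-expressing U2OS cells given a thallium stimulus after FluxOR II dye loading; series mostly up to about 77 µM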
Method in brief: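 Quantitative HTS in hERG-U2OS cells: thallium entry through the channel reports activity, read as continuous 480/540 nm fluorescence over 2 min after stimulus addition.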

[2] = target: Cytochrome P450 3A4 (Homo sapiens) (UniProt P08684); assay: Cytochrome P450 Family 3 Subfamily A Member 4 (CYP3A4) small molecule antagonists: luciferase reporter qHTS assay (AID 1671201); also: series mostly up to about 120 µM
Method in brief: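 Inhibition of CYP3A4 is measured as loss of light: the enzyme converts a proluciferin substrate to luciferin, detected luminescently. Reaction ran 1 h at room temperature with NADPH regeneration after a 10 min compound preincubation.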

[3] = target: Cytochrome P450 1A2 (Homo sapiens) (UniProt P05177); assay: Cytochrome P450 Family 1 Subfamily A Member 2 (CYP1A2) small molecule antagonists: luciferase reporter qHTS assay (AID 1671199); also: potency is read from the fitted curve at half-maximal effect
Method in brief: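 Signal from luciferin formed by CYP1A2 from a proluciferin substrate is read as luminescence, expressed in relative luminescence units. Compounds sit with enzyme 10 min, NADPH-driven reaction runs 1 h, all at room temperature.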
Also: nearly all actives have a fitted effect of over 50% in size.

Chain of Cytochrome P450 3A4 (Homo sapiens) (P08684 whole entry, looked up): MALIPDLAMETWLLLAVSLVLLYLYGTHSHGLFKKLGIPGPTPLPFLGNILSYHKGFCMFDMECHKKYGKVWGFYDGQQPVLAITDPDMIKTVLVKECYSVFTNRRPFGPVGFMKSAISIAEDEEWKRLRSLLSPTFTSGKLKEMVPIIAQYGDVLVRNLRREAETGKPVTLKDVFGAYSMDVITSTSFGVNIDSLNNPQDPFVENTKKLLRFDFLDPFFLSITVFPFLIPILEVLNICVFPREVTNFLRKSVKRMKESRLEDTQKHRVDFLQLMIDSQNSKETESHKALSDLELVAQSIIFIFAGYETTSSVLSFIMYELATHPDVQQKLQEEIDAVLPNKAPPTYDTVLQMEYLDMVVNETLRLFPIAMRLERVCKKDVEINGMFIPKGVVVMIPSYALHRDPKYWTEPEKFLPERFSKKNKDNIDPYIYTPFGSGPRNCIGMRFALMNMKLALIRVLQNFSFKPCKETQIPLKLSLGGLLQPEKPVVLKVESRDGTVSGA
Chain of Cytochrome P450 1A2 (Homo sapiens) (P05177 whole entry, looked up): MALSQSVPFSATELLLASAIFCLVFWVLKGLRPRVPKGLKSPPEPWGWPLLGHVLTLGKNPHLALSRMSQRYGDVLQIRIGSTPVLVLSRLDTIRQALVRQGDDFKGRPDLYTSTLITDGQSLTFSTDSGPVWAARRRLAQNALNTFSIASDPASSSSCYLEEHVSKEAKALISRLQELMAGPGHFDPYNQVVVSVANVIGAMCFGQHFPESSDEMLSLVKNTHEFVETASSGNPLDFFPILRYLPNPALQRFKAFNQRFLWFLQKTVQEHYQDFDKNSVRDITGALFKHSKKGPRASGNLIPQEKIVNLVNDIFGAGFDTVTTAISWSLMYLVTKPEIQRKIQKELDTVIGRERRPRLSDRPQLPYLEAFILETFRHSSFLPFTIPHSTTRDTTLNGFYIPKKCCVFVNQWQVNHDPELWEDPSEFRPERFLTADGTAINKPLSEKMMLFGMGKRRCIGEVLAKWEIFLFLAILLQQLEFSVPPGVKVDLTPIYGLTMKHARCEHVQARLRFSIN
Chain of Voltage-gated inwardly rectifying potassium channel KCNH2 (Homo sapiens) (Q12809 whole entry, looked up): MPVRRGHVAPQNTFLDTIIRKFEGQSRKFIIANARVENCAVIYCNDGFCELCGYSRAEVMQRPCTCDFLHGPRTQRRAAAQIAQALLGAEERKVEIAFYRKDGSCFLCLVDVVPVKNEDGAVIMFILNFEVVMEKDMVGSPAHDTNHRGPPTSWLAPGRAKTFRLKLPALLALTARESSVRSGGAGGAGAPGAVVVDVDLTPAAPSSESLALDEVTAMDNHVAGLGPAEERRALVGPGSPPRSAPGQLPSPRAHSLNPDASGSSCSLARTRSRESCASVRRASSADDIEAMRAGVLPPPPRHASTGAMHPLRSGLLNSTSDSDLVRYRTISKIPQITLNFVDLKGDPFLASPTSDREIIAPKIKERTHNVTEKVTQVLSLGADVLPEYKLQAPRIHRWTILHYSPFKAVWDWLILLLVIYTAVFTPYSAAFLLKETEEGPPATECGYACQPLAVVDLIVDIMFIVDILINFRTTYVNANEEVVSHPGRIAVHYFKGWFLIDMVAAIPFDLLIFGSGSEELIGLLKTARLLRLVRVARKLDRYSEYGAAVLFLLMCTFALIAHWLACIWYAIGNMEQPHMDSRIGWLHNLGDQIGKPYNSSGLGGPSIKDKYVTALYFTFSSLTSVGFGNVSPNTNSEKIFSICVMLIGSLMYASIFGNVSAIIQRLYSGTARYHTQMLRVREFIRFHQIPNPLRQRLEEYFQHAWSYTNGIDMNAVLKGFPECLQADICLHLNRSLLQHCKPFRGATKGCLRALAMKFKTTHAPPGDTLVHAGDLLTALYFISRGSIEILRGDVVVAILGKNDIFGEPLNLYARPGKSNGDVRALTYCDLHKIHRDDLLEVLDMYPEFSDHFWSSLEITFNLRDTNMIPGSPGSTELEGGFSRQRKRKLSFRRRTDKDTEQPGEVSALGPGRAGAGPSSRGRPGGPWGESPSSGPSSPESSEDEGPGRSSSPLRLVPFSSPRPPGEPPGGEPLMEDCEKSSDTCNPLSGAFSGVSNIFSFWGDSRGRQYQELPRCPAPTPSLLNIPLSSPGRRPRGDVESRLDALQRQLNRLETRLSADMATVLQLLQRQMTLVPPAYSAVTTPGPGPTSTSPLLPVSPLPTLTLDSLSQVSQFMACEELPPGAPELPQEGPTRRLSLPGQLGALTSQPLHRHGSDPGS

| SMILES | Potency [1] | Potency [2] | Potency [3] |
| --- | --- | --- | --- |
| Nc1nc2ncc(CNc3ccc(C(=O)N[C@@H](CCC(=O)O)C(=O)O)cc3)nc2c(=O)[nH]1 | inactive | inactive |  |
| Oc1c(Cl)cc(Cl)c(Cl)c1Cl |  | inactive | 62 µM (active) and 63.3 µM (active) |
| C[C@@H]1O[C@@H](OC[C@H]2O[C@@H](Oc3c(-c4ccc(O)c(O)c4)oc4cc(O)cc(O)c4c3=O)[C@H](O)[C@@H](O)[C@@H]2O)[C@H](O)[C@H](O)[C@H]1O |  | inactive | inactive |
| CC(C)(CO)COC(=O)C(C)(C)CO |  | inactive | inactive |
| CCOC(=O)/C=C\C(=O)OCC |  | inactive | inactive |
